Experimental data: PubChem BioAssay (NCATS)
Results filed as inconclusive are left out. The source made the active and inactive calls. Unless noted, calls follow the shape of the dose curve; as a rule, active = well fitted curve in the direction sought with a large enough effect; inconclusive = small, poorly fitted or top-dose-only effect, or another doubt; inactive = no such curve, though single readings can be large; an effect the other way counts as inactive or inconclusive.

Assays:
[1] = Cell Viability - Jurkat (AID 426;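 active = dose-dependent loss of cell ATP signal giving a full or clear fitted curve, ranked by lower potency value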; also: potency is read from the fitted curve at half-maximal effect); settings: qHTS
Outline: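 Jurkat (Clone E6-1) cells, 5000/well in complete medium, exposed to compounds for 40 hr at 37C; intracellular ATP measured by CellTiter-Glo luminescence after 20 min at room temperature. AC50 from Hill fits.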

[2] = Cell Viability - Hek293 (AID 427;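 active = compounds whose dose-response curve shows a full or clear partial loss of cell viability, called from curve shape rather than a numeric limit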;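 also: potency is read from the fitted curve at half-maximal effect; cells exposed to compound for 40 hours at 37 °C before reading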); settings: qHTS
Outline: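 Luminescent ATP content (CellTiter-Glo, 20 min at room temperature) was measured after a 40 hr, 37 °C compound exposure of HEK293 cells. AC50 values came from Hill-equation fits of qHTS concentration-response data normalized to DMSO and 100 uM tamoxifen.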

[3] = Cell Viability - HepG2 (AID 433; calls by dose curve;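 also: potency is read from the fitted curve at half-maximal effect; potency for ATP loss meaning cytotoxicity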); settings: qHTS
Outline: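 Cytotoxicity is scored as loss of intracellular ATP in HepG2 cells exposed to compounds for 40 h. Concentration-response curves, normalized to DMSO and 100 uM tamoxifen, give AC50 values.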

[4] = Cell Viability - MRC5 (AID 434; calls by dose curve;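 also: potency is read from the fitted curve at half-maximal effect; potency reflects cytotoxicity seen as loss of intracellular ATP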); settings: MRC5 lung fibroblast viability, qHTS
Outline: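 MRC5 normal human lung fibroblasts (1500/well) were treated with compounds for 40 hr at 37 °C in complete medium, and viable cells were measured as intracellular ATP by CellTiter-Glo luminescence. AC50 came from Hill fits, normalized to DMSO and 100 uM tamoxifen.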

[5] = Cell Viability - SK-N-SH (AID 435; calls by dose curve;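 also: potency is read from the fitted curve at half-maximal effect; compound exposure lasted 40 h at 37 °C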); settings: SK-N-SH neuroblastoma cell viability qHTS
Outline: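 Cells seeded at 1500 per well and incubated 5 hr at 37 °C. Compound added, then 40 hr at 37 °C. CellTiter-Glo added, 20 min at room temperature, luminescence read.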

[6] = molecular target: Mitogen-activated protein kinase 10 (Mus musculus) (UniProt Q61831); assay: JNK3 AlphaScreen Assay (AID 530; active = well fitted curve in either direction with a large enough effect, not every such curve was filed as active;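 also: kinase came from lysate of stimulated human HepG2 cells; signal reports phosphorylation of biotinylated GST-cJun 1-79 at Ser73 with 10 µM ATP; % is scaled to controls: 0 for no effect and ±100 for the full control effect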); settings: JNK3 lysate, c-Jun phosphorylation; series mostly up to 57.1 µM
Outline: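 Inhibitors reduce antibody binding to phosphorylated biotin-cJun, lowering AlphaScreen luminescence. Lysates from HepG2 cells pre-activated by IL-1beta plus TNF-alpha supplied JNK3; compounds were titrated.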

[7] = Cell Viability - N2a (AID 540); settings: N2a mouse neuroblastoma cell viability; at 92.2 µM (top of the series);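 also: plate controls were DMSO alone for no effect and tamoxifen control for full effect; nearly all actives have a fitted effect of over 45% in size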
Outline: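 Mouse neuroblastoma N2a cells, 1500/well, exposed to compounds 40 h at 37 °C in complete medium. Viability measured as cellular ATP by CellTiter-Glo luminescence; AC50 from Hill fits of concentration-response.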

[8] = Cell Viability - NIH 3T3 (AID 541); settings: NIH 3T3 cell viability, qHTS; activity change, negative = cytotoxicity: at 92.2 µM (top of the series);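 also: plate controls were DMSO alone for no effect and tamoxifen positive control for full effect; nearly all actives have a fitted effect of over 25% in size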
Outline: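 Mouse NIH 3T3 fibroblasts, 1000 cells/well, rested 5 hr at 37 °C, then exposed to compound for 40 hr at 37 °C in complete medium. Viability read as intracellular ATP by CellTiter-Glo luminescence; AC50 from Hill-equation fits of concentration-response data.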

[9] = Cell Viability - HUV-EC-C (AID 542); settings: HUV-EC-C endothelial cell viability, qHTS; series mostly up to 92.2 µM; also: % is scaled to controls: 0 for no effect and ±100 for the full control effect; nearly all actives have a fitted effect of over 35% in size
Outline: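 HUV-EC-C human vascular endothelial cells, 1000/well, exposed to compound for 40 hr at 37 °C in complete medium. Intracellular ATP was read by CellTiter-Glo luminescence. AC50 came from Hill-equation fits of concentration-response data.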

[10] = Cell Viability - H-4-II-E (AID 543); settings: H-4-II-E rat hepatoma viability; series mostly up to 92.2 µM; also: % is scaled to controls: 0 for no effect and ±100 for the full control effect; nearly all actives have a fitted effect of over 35% in size
Outline: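 Rat hepatoma H-4-II-E cells, 1500 per well, treated 40 h at 37 °C in complete medium. Cellular ATP read by CellTiter-Glo luminescence; AC50 from Hill fits of concentration-response.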

[11] = Cell Viability - Renal Proximal Tubule (AID 545); settings: renal proximal tubule cells viability; at 91.7 µM (top of the series), primary cells of rat origin unless noted; also: nearly all actives have a fitted effect of over 40% in size
Outline: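 Cytotoxicity is scored as a concentration-dependent drop in cellular ATP in primary rat renal proximal tubule cells exposed for 40 hr. AC50 derives from Hill modelling.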

[12] = Cell Viability - Mesenchymal (AID 546); settings: mesenchymal cells viability, qHTS; series mostly up to 91.7 µM;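 also: cells exposed to compound for 40 hours before reading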
Outline: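 Normal human renal glomerulus-derived kidney mesenchymal cells, 1000 per well in complete medium, were treated with compounds for 40 hr at 37 °C. Viability was read as intracellular ATP by CellTiter-Glo luminescence; AC50 values came from Hill-equation fits of qHTS concentration-response data.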

[13] = Cellular Toxicity (caspase-3) HepG2 (AID 654); settings: HepG2 caspase-3 activation, luminescence, 0% = DMSO only, 100% = tamoxifen; series mostly up to 92.2 µM;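 also: cells exposed to compound for 16 hours before reading; 0% = DMSO alone and 100% = caspase signal from 100 µM tamoxifen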
Outline: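 HepG2 cells (1500/well) were treated 16 h at 37 °C in complete medium, then caspase 3/7 activity was read by Caspase-Glo luminescence. Data were normalized to DMSO and 100 uM tamoxifen; AC50 came from Hill-equation fits of qHTS concentration-response.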

[14] = Cellular Toxicity (caspase-3) Jurkat (AID 655); settings: Jurkat caspase-3 activation, luminescence, DMSO = 0%, tamoxifen = 100%; at 92.2 µM (top of the series);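 also: cells exposed to compound for 16 h at 37 °C before reading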
Outline: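 Caspase 3/7 activation is scored as increased luminescence in Jurkat cells cultured with compound for 16 hours in complete medium. AC50 values come from Hill fits of qHTS concentration-response data normalized to DMSO and 100 uM tamoxifen controls.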

[15] = Cellular Toxicity (caspase-3) HUV-EC-C (AID 656); settings: HUV-EC-C cells, caspase-3 activation (apoptosis), vehicle = 0, 100 µM tamoxifen = 100%; series mostly up to 92.2 µM
Outline: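 Read-out: luminescence proportional to caspase 3/7 activity, measured 20 min after adding Caspase-Glo 3/7 reagent. Cells (HUV-EC-C) had received compound for 16 hr at 37°C. Increases relative to DMSO and 100 uM tamoxifen gave concentration-response AC50 values.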

[16] = Cellular Toxicity (caspase-3) SHSY5Y (AID 657); settings: SH-SY5Y caspase-3 activation, DMSO zero, 10 µM staurosporine = 100%; series mostly up to 91.7 µM
Outline: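 Cells plated and incubated 5 h at 37 °C, dosed over a concentration range, incubated 16 h, then given Caspase-Glo 3/7 reagent for 1 h at room temperature before luminescence reading. Staurosporine (10 uM) defined full stimulation.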

[17] = Cellular Toxicity (caspase-3) BJ (AID 658); settings: BJ fibroblasts, luminescence, normalized: DMSO 0%, staurosporine 100%; series mostly up to 91.7 µM
Outline: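 Luminescent aminoluciferin-substrate cleavage reports caspase 3/7 activity in normal human BJ fibroblasts after 16 hr compound exposure at 37 °C. Normalized to DMSO (basal) and 10 uM staurosporine (100%); AC50 from Hill fit of concentration-response.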

[18] = Cellular Toxicity (caspase-3) MRC-5 (AID 659); settings: MRC-5 cells, luminescence, normalized: DMSO 0%, 10 µM staurosporine 100%; series mostly up to 91.7 µM
Outline: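 Luminescence from caspase-cleaved aminoluciferin substrate (Caspase-Glo 3/7, 1 hr RT) reports caspase 3/7 activity in MRC-5 lung fibroblasts after 16 hr compound exposure. Normalized to DMSO basal and 10 uM staurosporine as 100%; AC50 from Hill fits.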

[19] = Cellular Toxicity (caspase-3) Mesangial (AID 660); settings: mesangial cells, normalized: DMSO 0%, 100 µM tamoxifen 100%; series mostly up to 91.7 µM;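 also: cells exposed to compound for 16 h before the caspase read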
Outline: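 Human renal glomerular mesangial cells, 1000/well, 5 h at 37 C before 16 h compound treatment. Caspase-Glo 3/7 luminescence after 20 min; normalized to DMSO and 100 uM tamoxifen, AC50 from Hill fit.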

[20] = Cellular Toxicity (caspase-3) SK-N-SH (AID 661); settings: SK-N-SH caspase-3 activation, qHTS, DMSO as zero, staurosporine as full; series mostly up to 91.7 µM
Outline: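 Human SK-N-SH neuroblastoma cells, 1500/well, were exposed to compounds for 16 hours at 37 °C. Caspase-Glo 3/7 luminescence was normalized to DMSO (basal) and 10 uM staurosporine (100%), and AC50 came from a Hill fit.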

[21] = Cellular Toxicity (caspase-3) H-4-II-E (AID 663); settings: H-4-II-E rat hepatoma, scaled: DMSO 0%, 100 µM tamoxifen 100%; series mostly up to 92.2 µM;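 also: cells exposed to compound for 16 hr before readout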
Outline: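 Luminescence from caspase-cleaved aminoluciferin substrate, read 20 min after reagent addition, reports caspase 3/7 activation in rat H-4-II-E cells after 16 hr compound exposure. Normalized to DMSO (basal) and 100 uM tamoxifen (100%); AC50 from Hill fits.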

Clc1cccc(C(Cl)(Cl)Cl)n1
inactive: Potency [1] > 92 µM | Potency [2] > 92 µM | Potency [3] > 92 µM | Potency [4] > 92 µM | Potency [5] > 92 µM | outcome [6] | activity change, negative = cytotoxicity [7] -3.54% | activity change, negative = cytotoxicity [8] -0.893% | Potency [9] | Potency [10] | activity change, negative = cytotoxicity [11] -6.77% | outcome [12] | outcome [13] | caspase-3 activation [14] -0.503% | outcome [15] | outcome [16] | outcome [17] | outcome [18] | outcome [19] | outcome [20] | outcome [21]
